We go through seven molecules from PubChem BioAssay.

“And” between values parts separate entries of the source, which are not always exact repeats. Equal values may be shown once. The source made the active and inactive calls.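 The calls were made as follows, unless noted: active = thallium flux through the channel raised or lowered by more than 3 SD from vehicle-only wells, actives on both sides; inactive = the rest.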

In one experiment the test system is F380Y. Nature of the experiment: BK channel mutant inhibitors and activators – cell-based, U2OS BacMam, thallium flux, beta subunits, selectivity assay, profiling panel (AID 1259406).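 Also: initial slope of Thallos dye fluorescence rise after thallium is added; log ratio against the mean of 0.3% DMSO vehicle wells on the same plate.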 To be noted: U2OS BacMam BK variants, at 30 µM.
The test system of another experiment is F380Y/beta1. The description is as above. To be noted: U2OS BacMam BK variants, at 30 µM.
The next experiment has as its system F380Y/beta2Delta. Described as above. To be noted: U2OS BacMam BK variants, at 30 µM.
The test system of a further experiment is F380Y/beta4. Described as above. To be noted: U2OS BacMam BK variants, at 30 µM.
The target of experiment [1] is Calcium-activated potassium channel subunit alpha-1 (Homo sapiens) + Leucine-rich repeat-containing protein 26 (Homo sapiens) (UniProt Q12791+Q2I0M4). Described as above. To be noted: U2OS BacMam BK variants, F380Y/Slo1WT/gamma1, at 30 µM.
For a further experiment, the system named is R275C. The description is as above. To be noted: U2OS BacMam BK variants, at 30 µM.
Another experiment concerns R275C/beta1. The description is as above. To be noted: U2OS BacMam BK variants, at 30 µM.
A further experiment concerns R275C/beta2Delta. Described as above. To be noted: U2OS BacMam BK variants, at 30 µM.
The test system of the next experiment is R275C/beta4. The experiment is described as above. To be noted: U2OS BacMam BK variants, at 30 µM.
The next experiment has as its system R275C/Slo1WT/beta2. The description is as above. To be noted: U2OS BacMam BK variants, at 30 µM.
A short description of experiment [2]: P. berghei load reduction in hepatocytes – cell-based, HepG2, luciferase luminescence, HepG2 viability, primary screen (AID 624349; in the data active = parasite load remaining mostly below about 12%, no sharp cut-off; inactive = mostly above about 10%;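 also: 100% = mean of DMSO negative control wells on the same plate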). To be noted: P. berghei liver stage in HepG2, luciferase luminescence, concentration not given here; parasite load remaining: stronger effect = lower value; viability: measured here: HepG2 viability without parasites.
The nature of experiment [3]: signal quenchers or enhancers, Cy5 substrate/SSB – biochemical, NIH Clinical Collection, E. coli SSB, artefact control for HCV NS3 helicase inhibitor project (AID 743268; call rule not given here). To be noted: Cy5-oligo bound E. coli SSB, fluorescence interference.
Experiment [4] deals with Hepatitis C virus NS3 helicase. Nature of the experiment: blockers of NS3h binding to DNA – biochemical, fluorescence polarization, NIH Clinical Collection, primary screen (AID 743270; call rule not given here). To be noted: NS3 helicase binding to Cy5-dT15 DNA, stronger effect = higher value, concentration not given here.
Experiment [5] in a line: compounds distorting NS3 helicase fluorescence signal – biochemical, NIH Clinical Collection, artefact control for HCV NS3 helicase inhibitor project (AID 743272; call rule not given here;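 also: HCV NS3 helicase with a Cy5 labelled single stranded DNA probe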). To be noted: fluorescence interference counterscreen, HCV NS3 helicase assay; stronger effect = lower value. A general note: Counterscreens check selectivity or assay interference.
Experiment [6] is described as follows: modulation of C. elegans fzo-1 (AID 1259413; call rule not given here;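 also: fzo-1 mutant C. elegans worms in liquid wells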). To be noted: C. elegans fzo-1 modulator screen, mean read-out; stronger effect = higher value.
A short description of experiment [7]: viability loss with induced miR-34 in A549 – imaging, A549 dox-inducible miR-34, nuclei and caspase counts, primary screen (AID 1347080;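 active = compounds whose cell count with miR-34 switched on is under 0.7 times the count with it off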). To be noted: A549 miR-34 inducible, Hoechst nuclei count, 48 h.
Experiment [8] deals with Single-stranded DNA-binding protein (Escherichia coli (strain K12)) (UniProt P0AGE0). Nature of the experiment: SSB-ssDNA binding inhibitors – biochemical, fluorescence polarization, NIH Clinical Collection, counter-screen for HCV NS3 helicase inhibitor project (AID 743271; in the data active = inhibition above about 28%). To be noted: E. coli SSB-DNA binding, stronger effect = higher value, concentration not given here. For orientation: Polarisation of emitted light reports the rotation of a fluorescent probe.

Experiment [9] is described as follows: MELAS cybrid and Rieske KO viability enhancers – cell-based, MELAS cybrids, Rieske KO mouse fibroblasts, CellTiter-Glo, primary screen (AID 1508586;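 active = mean z-score across replicates of 1.96 or higher in either the MELAS or the Rieske mutant cell line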;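 also: z relative to plate mean and SD of compound and empty wells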). To be noted: low glucose.
Where [10] appears, read: stronger effect = lower value, cell number ratio, induced over uninduced.
[11] abbreviates: measured here: relative caspase fold change +Dox/-Dox.
[12] abbreviates: measured here: total cells with miR-34 induction, stronger effect = lower value.
[13] abbreviates: measured here: total cells without miR-34 induction.
Setting [14] is: MELAS cybrid survival, CellTiter-Glo 48 h, stronger effect = higher value.
The mark [15] stands for this setting: Rieske KO mouse fibroblast survival, CellTiter-Glo 72 h.

Calcium-activated potassium channel subunit alpha-1 (Homo sapiens) + Leucine-rich repeat-containing protein 26 (Homo sapiens), sequence (Q2I0M4 whole entry, looked up, one chain of several): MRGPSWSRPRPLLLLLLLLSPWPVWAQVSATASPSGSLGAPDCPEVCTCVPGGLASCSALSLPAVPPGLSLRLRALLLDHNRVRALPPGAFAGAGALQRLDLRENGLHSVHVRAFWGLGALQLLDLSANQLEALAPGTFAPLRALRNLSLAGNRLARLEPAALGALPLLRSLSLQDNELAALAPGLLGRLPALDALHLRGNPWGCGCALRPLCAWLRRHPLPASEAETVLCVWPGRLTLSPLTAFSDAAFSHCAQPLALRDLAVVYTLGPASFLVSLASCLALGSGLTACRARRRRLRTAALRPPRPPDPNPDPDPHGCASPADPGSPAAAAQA

With `Clc1ccc(-n2nnnc2-c2cccnc2)c(Cl)c1`, the log fold change Tl+ flux in the experiment on F380Y is 0.0135 (inactive); with F380Y/beta1, -0.0393 (inactive); in the experiment on F380Y/beta2Delta, -0.0638 (inactive); with F380Y/beta4 it was 0.0275 (inactive); in [1], 0.00547 (inactive); in the experiment on R275C it was 0.00315 (inactive). Moreover, the log fold change Tl+ flux in the experiment on R275C/beta1 was 0.0215 (inactive); in the experiment on R275C/beta2Delta it was -0.00811 (inactive); in the experiment with R275C/beta4, 0.00931 (inactive); in the experiment with R275C/Slo1WT/beta2, 0.0349 (inactive).
By viability is commonly meant a read-out of living cells in per cent, often relative to untreated cells. In general, inhibition refers to the drop in the measured response relative to a control, in per cent. For `Cc1cccc(CCN2CCC(C(=O)c3ccc(NS(C)(=O)=O)cc3)CC2)n1`, the parasite load remaining in experiment [2] was 49.2% (inactive). Besides, in [2], the viability turned out to be 75.4%. The values for the fluorescence ratio in experiment [3] and in [5] were 0.97 (inactive) and 0.95 (inactive), respectively. The inhibition in [4] was -6.33% (inactive). Further, the mean signal in [6] is 229 (inactive). The fold change in experiment [7] (setting [10]) was 0.911 (inactive) and 0.937 (inactive) and 0.845 (inactive); in experiment [7] (setting [11]) it was 1.08 and 1.19 and 0.815. The cell count in experiment [7] (setting [12]) was 9110 and 5280 and 8030; in experiment [7] (setting [13]), 10000 and 5630 and 9500. Moreover, the log fold change Tl+ flux was 0.00945 (inactive) with F380Y; 0.0315 (inactive) in the experiment on F380Y/beta1; 0.0105 (inactive) with F380Y/beta2Delta; -0.0658 (inactive) in the experiment on F380Y/beta4; 0.0152 (inactive) in [1]; -0.00568 (inactive) with R275C. The log fold change Tl+ flux in the experiment on R275C/beta1 is 0.0227 (inactive); in the experiment on R275C/beta2Delta, -0.0466 (inactive); in the experiment with R275C/beta4 it was 0.0164 (inactive); in the experiment with R275C/Slo1WT/beta2, -0.028 (inactive).
As to `CCC(CO)NCCNC(CC)CO` (configuration not stated), in experiment [2], the parasite load remaining was 78.1% (inactive). Further, the viability in experiment [2] amounted to 129%. The fluorescence ratio is 1.1 (inactive) in [3] and 1.03 (inactive) in experiment [5]. In addition, the inhibition in experiment [4] is -5.91% (inactive); in experiment [8], -2% (inactive). Also, the mean signal in experiment [6] is 252 (inactive). The fold change in experiment [7] (setting [10]) is 0.98 (inactive) and 0.902 (inactive); in experiment [7] (setting [11]), 1.98 and 0.647. The cell count in experiment [7] (setting [12]) is 10400 and 7770; in experiment [7] (setting [13]), 10600 and 8610. The z-score is -0.216 (inactive) in [9] (setting [14]) and -0.177 in experiment [9] (setting [15]). The log fold change Tl+ flux with F380Y is -0.0102 (inactive); with F380Y/beta1, -0.0572 (inactive); with F380Y/beta2Delta, 0.024 (inactive); in the experiment on F380Y/beta4, -0.00313 (inactive); in experiment [1], -0.00134 (inactive); in the experiment on R275C it was 0.00482 (inactive). The log fold change Tl+ flux is -0.0497 (inactive) with R275C/beta1, 0.000295 (inactive) in the experiment on R275C/beta2Delta, -0.0366 (inactive) in the experiment with R275C/beta4 and 0.0123 (inactive) in the experiment with R275C/Slo1WT/beta2.
For the molecule `CC1(C)SC2C(NC(=O)C(N)c3ccccc3)C(=O)N2C1C(=O)O` (configuration not stated), the parasite load remaining in [2] was 64.5% (inactive). In experiment [2], the viability worked out at 97.1%. The fluorescence ratio in experiment [3] was 1.05 (inactive); in [5], 1.03 (inactive). Besides, the results for the inhibition in experiment [4] and in [8] were -3.18% (inactive) and -3.53% (inactive), respectively. Besides, the mean signal in experiment [6] is 248 (inactive). In addition, the fold change is 0.924 (inactive) in [7] (setting [10]) and 1.56 in experiment [7] (setting [11]). The cell count in experiment [7] (setting [12]) worked out at 9300; in experiment [7] (setting [13]), 10100. Further, the log fold change Tl+ flux is 0.0123 (inactive) in the experiment with F380Y; -0.00858 (inactive) in the experiment on F380Y/beta1; -0.029 (inactive) in the experiment on F380Y/beta2Delta; -0.0312 (inactive) in the experiment with F380Y/beta4; 0.0123 (inactive) in experiment [1]; 0.0182 (inactive) with R275C. Further, the log fold change Tl+ flux in the experiment on R275C/beta1 is -0.0441 (inactive); with R275C/beta2Delta it was 0.02 (inactive); with R275C/beta4 it was -0.0148 (inactive); in the experiment with R275C/Slo1WT/beta2, -0.0117 (inactive).
For the molecule `Nc1ccn([C@@H]2CS[C@H](CO)O2)c(=O)n1`, the parasite load remaining in experiment [2] is 60.8% (inactive) and 120% (inactive). In experiment [2], the viability was 121% and 70.7%. In addition, in experiment [6], the mean signal was 246 (inactive). Further, the figures for the fold change in [7] (setting [10]) and in [7] (setting [11]) were 0.962 (inactive) and 1.73, respectively. In addition, the cell count came to 10700 in experiment [7] (setting [12]) and 11100 in experiment [7] (setting [13]). The z-score in [9] (setting [14]) was -0.0861 (inactive); in experiment [9] (setting [15]), 0.0484. Also, the log fold change Tl+ flux in the experiment with F380Y was 0.00141 (inactive) and 0.0147 (inactive); in the experiment on F380Y/beta1, -0.0646 (inactive) and -0.0414 (inactive); in the experiment with F380Y/beta2Delta, -0.00742 (inactive) and 0.0531 (inactive); in the experiment with F380Y/beta4 it was -0.0496 (inactive) and -0.00739 (inactive); in experiment [1] it was 0.0127 (inactive) and 0.0118 (inactive); in the experiment on R275C it was -0.0937 (inactive) and 0.0141 (inactive). Also, the log fold change Tl+ flux is -0.00105 (inactive) and 0.0176 (inactive) with R275C/beta1; 0.0208 (inactive) and -0.0112 (inactive) with R275C/beta2Delta; 0.00653 (inactive) and -0.00304 (inactive) with R275C/beta4; 0.00916 (inactive) and -0.0234 (inactive) in the experiment with R275C/Slo1WT/beta2.
As for `CC1CC2C3CCC4=CC(=O)C=CC4(C)C3(F)C(O)CC2(C)C1(O)C(=O)CO` (configuration not stated), the parasite load remaining in experiment [2] was 69.5% (inactive). Also, in experiment [2], the viability came out at 108%. The fluorescence ratio is 0.1 (active) in experiment [3] and 1.04 (inactive) in experiment [5]. The inhibition is -0.45% (inactive) in experiment [4] and 1.81% (inactive) in experiment [8]. In experiment [6], the mean signal is 266 (inactive). In addition, the figures for the fold change in [7] (setting [10]) and in experiment [7] (setting [11]) were 0.928 (inactive) and 0.945, respectively. The cell count in experiment [7] (setting [12]) was found to be 8000; in experiment [7] (setting [13]), 8620. For the same molecule, the log fold change Tl+ flux in the experiment on F380Y was -0.000812 (inactive); in the experiment on F380Y/beta1 it was 0.043 (inactive); in the experiment on F380Y/beta2Delta, 0.0297 (inactive); with F380Y/beta4 it was -0.00203 (inactive); in experiment [1] it was 0.021 (inactive); in the experiment on R275C it was 0.00154 (inactive). In addition, the log fold change Tl+ flux in the experiment with R275C/beta1 is 0.0289 (inactive); in the experiment on R275C/beta2Delta it was -0.0295 (inactive); in the experiment on R275C/beta4, 0.0089 (inactive); in the experiment on R275C/Slo1WT/beta2, -0.0137 (inactive).
Consider `COc1cc(C)c(/C=C/C(C)=C/C=C/C(C)=C/C(=O)O)c(C)c1C`, for which the parasite load remaining in [2] is 45.7% (inactive). In experiment [2], the viability came out at 100%. Further, the fluorescence ratio in experiment [3] was 1.04 (inactive); in experiment [5], 1 (inactive). The inhibition in experiment [4] is 4.09% (inactive); in [8], 4.1% (inactive). Moreover, the mean signal in experiment [6] was 260 (inactive). In addition, the fold change in experiment [7] (setting [10]) is 0.995 (inactive); in [7] (setting [11]) it was 2.52. In addition, the cell count in experiment [7] (setting [12]) and in experiment [7] (setting [13]) was 10300 throughout. The z-score in experiment [9] (setting [14]) is 0.713 (inactive); in [9] (setting [15]), 1.44. Moreover, the log fold change Tl+ flux was -0.0381 (inactive) with F380Y; 0.176 (active) with F380Y/beta1; 0.35 (active) in the experiment on F380Y/beta2Delta; 0.0442 (inactive) with F380Y/beta4; 0.229 (active) in [1]; -0.0134 (inactive) in the experiment on R275C. In addition, the log fold change Tl+ flux with R275C/beta1 was 0.389 (active); in the experiment on R275C/beta2Delta it was 0.261 (active); in the experiment on R275C/beta4, 0.228 (active); in the experiment with R275C/Slo1WT/beta2, -0.0131 (inactive).
